Bioassay records: PubChem BioAssay, several laboratories
This is a sample that favours compounds with a hit; in the whole collection about 2.2% have one here.
HIF act: HIF pathway transcriptional activation; U2OS HRE-luciferase reporter, luminescence; normalized: DMSO 0%, desferrioxamine 100%; activation, % at 7.5 µM (by protocol); hit rate 0.32% among 300,000; AID 1910;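 active = mean activation of at least 10% of the iron chelator positive control signal, with at least half of replicates also reaching 10%; inconclusive = mean and replicate majority disagree about reaching 10%; inactive = mean and most replicates under 10%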
CHT inh: inhibitors of human choline transporter CHT; hit rate 0.86% among 310,000; B-score at 10 µM; CHT-expressing cells, membrane potential dye, choline response; active compounds read low; Q9GZV3; AID 488975;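 active = B-score over 3 SD under the library average, and starting fluorescence ratio not unusually high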;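 note: choline stimulus applied at its EC90 after an EC20 pre-addition; B-score computed on integrated fluorescence ratio after choline addition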
Target sequence (Q9GZV3 whole entry, looked up): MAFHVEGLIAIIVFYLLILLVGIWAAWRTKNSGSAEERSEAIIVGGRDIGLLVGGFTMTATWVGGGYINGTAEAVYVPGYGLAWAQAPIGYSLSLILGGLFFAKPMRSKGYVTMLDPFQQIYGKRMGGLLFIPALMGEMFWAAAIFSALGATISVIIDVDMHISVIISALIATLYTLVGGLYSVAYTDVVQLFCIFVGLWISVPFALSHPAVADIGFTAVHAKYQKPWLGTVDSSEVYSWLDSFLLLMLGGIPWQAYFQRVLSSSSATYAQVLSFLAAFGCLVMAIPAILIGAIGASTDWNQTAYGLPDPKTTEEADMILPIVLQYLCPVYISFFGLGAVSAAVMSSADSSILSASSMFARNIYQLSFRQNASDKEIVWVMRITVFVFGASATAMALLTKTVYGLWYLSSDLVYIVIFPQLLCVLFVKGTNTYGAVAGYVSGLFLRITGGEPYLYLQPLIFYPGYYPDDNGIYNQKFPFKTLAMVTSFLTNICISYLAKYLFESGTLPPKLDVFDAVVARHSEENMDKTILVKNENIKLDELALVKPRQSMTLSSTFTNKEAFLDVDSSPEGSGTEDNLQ
CHT allo act: allosterically activates the human high affinity choline transporter | Q9GZV3 | CHT-expressing cells, membrane potential dye, choline EC20; active compounds read high; LV-AA mutant CHT in HEK293 cells | B-score at 10 µM | hit rate 0.49% among 310,000 | AID 488977;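 active = initial fluorescence not abnormally high and integrated response B-score, plate-corrected, over 3 SD above library mean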
VLA-4 inh: inhibition in a human VLA-4 binding assay. hit rate 0.2% among 330,000. AID 2557. inhibition, % (about 7 µM as worked out from the volumes in the protocol). P13612. VLA-4 expressing cells, ligand binding flow cytometry; in the data active = inhibition above about 50%
AI-2 QS mod: modulates the Vibrio harveyi AI-2 quorum sensing system. Vibrio harveyi JMH597 AI-2 luminescence/OD600 ratio, 9 h; active compounds read low; strain lacks LuxN and CqsS sensors; 0 = neutral-control median. activity change, % at 7.5 µM. hit rate 0.4% among 300,000; in the data active = activity change below about -75%, passing the limit was not always enough; inconclusive = no clear call, values can overlap the other calls;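 note: luminescence divided by OD600 gain over 9 h not by final OD600 alone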
Platelet DG rel: platelet dense granule release activity | human platelet-rich plasma, SFLLRN dense granule ATP release, luminescence | hit rate 0.22% among 300,000 | inhibition, %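 (compounds screened at 7.5 µM in platelet-rich plasma)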;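 active = mean replicate score, as percent of positive control, at or above 50; inconclusive = mean below 50 but at least one replicate at or above 50; inactive = mean and every replicate below 50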
JMH597 growth: retest: inhibitors of Vibrio harveyi JMH597 growth. shares compounds with AI-2 QS mod. OD600 absorbance, 9 h; lacks LuxN and CqsS sensors. growth inhibition, % at 7.5 µM. hit rate 1% among 750. AID 2726;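 active = every replicate shows growth inhibition above 50%; inconclusive = at least half, but not all, replicates pass that cutoff; inactive = fewer than half of replicates pass it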
BB721 const-QS lum: retest counter-screen: lowers luminescence of constitutive-QS Vibrio harveyi BB721. inhibition, % at 7.5 µM. 9 h. shares compounds with AI-2 QS mod. hit rate 95% among 750;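 active = inhibition above about 80% in every replicate, not just on average, limit read from the data; inconclusive = at least half of replicates past the limit, but not all; inactive = fewer than half of replicates past the limit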
BB721 growth rt: retest Vibrio harveyi BB721 growth inhibition. shares compounds with AI-2 QS mod. OD600 absorbance, 9 h. growth inhibition, % at 7.5 µM. hit rate 3% among 750. AID 2728;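 active = every replicate shows growth inhibition above 50%; inconclusive = at least half but not all replicates above 50% inhibition; inactive = under half of replicates above 50% inhibition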
AI-2 QS JMH597: Vibrio harveyi AI-2 signaling luminescence modulation – JMH597 strain, confirmation. AID 2736. shares compounds with AI-2 QS mod. inhibition, % at 7.5 µM. hit rate 97% among 750. Vibrio harveyi JMH597 AI-2 quorum sensing luminescence, 9 h; luxN and CqsS knockout, AI-2 only;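 active = every replicate shows more than 75% inhibition of signal versus neutral control wells; inconclusive = half to three quarters of replicates exceed 75% inhibition; inactive = fewer than half of replicates exceed 75% inhibition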
Numbers without * were called inactive; i = inactive; u = inconclusive; x = not tested or not shown.

SMILES	HIF act	CHT inh	CHT allo act	VLA-4 inh	AI-2 QS mod	Platelet DG rel	JMH597 growth	BB721 const-QS lum	BB721 growth rt	AI-2 QS JMH597
Cc1ccc(-c2[nH]ncc2C(=O)c2ccc(Br)cc2)c(O)c1	-23	i	i	13	-95*	-20	14	97*	-5	98*
CN(C)S(=O)(=O)c1ccc(C(=O)OCC(=O)c2ccc3c(c2)NC(=O)CO3)cc1	0	i	i	-3	-95*	-11	-10	u	-8	85*
CCN1CCc2c(sc(NC(=S)NC(=O)c3ccc(Cl)cc3)c2C(N)=O)C1	0	i	i	6	-12	-6	x	x	x	x
Cc1ccc(C(=O)NCCc2ccc(S(=O)(=O)N3CCCC3)cc2)cc1	0	i	i	0	-79*	-7	20	93*	12	96*
O=C(COc1ccc(Cl)cc1)NCc1ccc(F)cc1	-1	i	i	7	-35	-3	x	x	x	x
CC(=O)NCCc1ccc(O)cc1	0	i	i	-2	4	-2	x	x	x	x
O=C1N/C(=C\c2ccc(O)cc2)C(=O)c2ccccc21	1	i	i	-2	25	80*	x	x	x	x
Cc1ccc(NC(=O)C2CCN(S(=O)(=O)c3cccnc3)CC2)cc1C	-1	i	i	1	-89*	-10	19	95*	18	96*
Nn1c(Cc2ccccc2)nc2cc(Cl)ccc2c1=O	1	i	i	-10	13	9	x	x	x	x
O=[N+]([O-])c1cccc(/C=C/c2ccc3cccc(O)c3n2)c1	13*	i	i	6	6	-2	x	x	x	x
Cc1cc(C)cc(-n2cc(C(=O)O)c(=O)cc2C)c1	0	i	i	-7	10	0	x	x	x	x
COc1ccc(C(=O)Cn2nnc(-c3cccs3)n2)cc1	3	i	i	3	-81*	-3	24	93*	-11	96*
COc1ccc(NC(=O)CN(C)C(=O)Cc2n[nH]c(=O)c3ccccc23)cc1	1	i	i	-1	11	-8	x	x	x	x
CN1CCN(S(=O)(=O)c2ccc(N(C)Cc3cccc(F)c3)nc2)CC1	x	x	x	9	x	x	x	x	x	x
COc1cccc(CNC(=O)c2cc(S(=O)(=O)N3CCCC3)cn2C)c1	-1	i	i	7	30	57*	x	x	x	x
COc1ccc(OCC(=O)Nc2ccc(S(=O)(=O)N3CCCC3)cc2)cc1	0	i	i	16	u	15	24	95*	28	99*
O=C(COC(=O)c1ccc(Br)o1)Nc1ccc(S(=O)(=O)N2CCCC2)cc1	-1	i	i	12	-94*	1	0	99*	-4	100*
Cc1ccc(Nc2nnc(-c3ccccc3N)o2)cc1C	13*	i	i	-1	1	-5	x	x	x	x
Cc1ccccc1C(=O)O/N=C(\N)Cc1cccs1	2	i	i	22	-87*	-2	-7	95*	-8	96*
O=C(O)/C=C1\NC(=O)c2ccccc21	-1	i	i	4	29	8	x	x	x	x
Clc1cccc(CSc2nc3ccncc3[nH]2)c1	3	i	i	-11	-89*	2	-38	96*	-33	96*
CN(C(=O)c1ccccc1[N+](=O)[O-])c1ccccc1C(=O)NCc1ccccc1	0	i	i	4	14	-6	x	x	x	x
O=C(COc1ccccc1)Nc1ccc(S(=O)(=O)NCc2ccco2)cc1	0	i	i	8	-97*	6	13	100*	-57	100*
COc1ccc(C)cc1NC(=O)COC(=O)c1ccc([N+](=O)[O-])o1	0	i	i	2	5	-1	x	x	x	x
COc1ccc(C2=CSC3=NCCN23)cc1[N+](=O)[O-]	-17	i	i	2	25	9	x	x	x	x
SMILES	HIF act	CHT inh	CHT allo act	VLA-4 inh	AI-2 QS mod	Platelet DG rel	JMH597 growth	BB721 const-QS lum	BB721 growth rt	AI-2 QS JMH597
COc1ccc(C(=O)CCNc2ccc(F)cc2)cc1	14*	i	i	16	-26	-15	x	x	x	x
O=C(NNc1nc2cc3c(cc2s1)OCCO3)c1ccccc1	4	i	i	16	-93*	5	-6	98*	18	98*
Cc1ccc(/C=N/NC(=O)CNC(=O)c2cccs2)cc1	0	i	i	5	-90*	4	2	97*	11	97*
CCCSc1ccc2nc(-c3ccccc3)cn2c1	-3	i	i	5	-9	75*	x	x	x	x
CC1=NN(c2ccccc2)C(=O)C1(C)C	-1	i	i	3	12	-8	x	x	x	x
Cn1nnc2cc(C(=O)N3CCN(c4ccccn4)CC3)ccc21	1	i	i	8	13	-2	x	x	x	x
O=[N+]([O-])c1ccc(NC2CCCC2)cc1	0	i	i	0	-83*	-4	28	93*	20	94*
O=C1COc2ccc(N3C(=O)C=CC3=O)cc2N1	-3	i	i	30	-81*	34	x	x	x	x
CC(=O)NC(Cc1cc(C)ccc1C)C(=O)N1CCN(C(=O)c2ccc([N+](=O)[O-])cc2)CC1 (centres undefined)	1	i	i	8	13	3	x	x	x	x
CC1CCCCC1NC(=O)C1CCC(CNS(=O)(=O)c2cccc3cccnc23)CC1 (centres undefined)	-1	i	i	11	14	-5	x	x	x	x
CCc1nnc(NC(=O)CSc2nnc(COc3cccc(C)c3)o2)s1	0	i	i	22	-90*	-1	13	96*	-13	98*
NS(=O)(=O)c1ccc(CCNC(=O)CNC(=O)c2ccc(Oc3ccccc3)cc2)cc1	0	i	i	11	x	1	x	x	x	x
